Screens (PubChem BioAssay)
Sampled rows, rich in hits. Any-hit rate of the full collection: about 3.5%.
FBW7 activator: FBW7 E3 ligase activators, primary screen, biochemical, AlphaScreen, human. AID 1259310, 2017. hit rate 0.13% among 650,000. normalized activity (activation), % at 26.1 µM. AlphaScreen FBW7–phospho-cyclin E peptide binding, activator screen; in the data active = normalized activity above about 1.9%;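 also: purified mutant Fbw7 with reduced substrate affinity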
GPR151 ag: activators of human GPR151, primary screen, cell-based, PathHunter beta-arrestin, luminescence | PathHunter beta-arrestin GPR151 cells | activation, % at 11.2 µM | AID 1508602, 2020 | G-protein coupled receptor 151 (Homo sapiens), Q8TDV0 | hit rate 1% among 650,000; in the data active = activation above about 4.9%
Target sequence (Q8TDV0 whole entry, looked up): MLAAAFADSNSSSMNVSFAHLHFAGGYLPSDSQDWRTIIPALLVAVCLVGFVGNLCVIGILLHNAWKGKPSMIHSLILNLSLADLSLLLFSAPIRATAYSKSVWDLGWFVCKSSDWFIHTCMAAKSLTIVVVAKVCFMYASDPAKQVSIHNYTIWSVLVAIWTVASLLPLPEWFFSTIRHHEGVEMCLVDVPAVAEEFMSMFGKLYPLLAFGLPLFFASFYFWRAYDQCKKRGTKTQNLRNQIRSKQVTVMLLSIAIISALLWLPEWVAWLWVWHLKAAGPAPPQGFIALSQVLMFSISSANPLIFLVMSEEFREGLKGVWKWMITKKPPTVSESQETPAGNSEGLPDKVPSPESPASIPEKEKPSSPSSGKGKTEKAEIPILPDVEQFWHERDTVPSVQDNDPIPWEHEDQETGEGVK
TEAD-YAP inh: TEAD-YAP interaction inhibition, primary screen, TEAD-YAP interaction inhibitor project, luminescence, HEK-TIYL cells | TEAD-Gal4/YAP UAS-luciferase luminescence | inhibition, % at 9.12 µM | hit rate 1.4% among 640,000 | AID 1259422, 2018; in the data active = inhibition above about 32%
MITF inh: MITF inhibitors, primary screen, biochemical, AlphaScreen, human; Microphthalmia-associated transcription factor (Homo sapiens), O75030; AlphaScreen MITF homodimerization, bead proximity signal; inhibition, % at 2.6 µM; hit rate 0.91% among 650,000; AID 1259374, 2018; in the data active = inhibition above about 50%
MITF confirm: MITF inhibitors, retest of hits, confirmation, biochemical, AlphaScreen, triplicate; shares compounds with MITF inh; AlphaScreen MITF homodimerization, biotin/His-MITF beads; inhibition, % at 2.6 µM; hit rate 16% among 4,700;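 active = inhibition above a cutoff derived from the DMSO control wells, cut at about 28% in these data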;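 also: inhibitors lower the bead chemiluminescence by keeping MITF from dimerizing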
AlphaScreen DR: AlphaScreen optical interference compounds, dose response, counter-screen, biochemical, HTS. shares compounds with MITF inh. AlphaScreen optical interference counterscreen, cell-free. IC50, µM. hit rate 6% among 480; call rule not given here
AlphaScreen intf2: AlphaScreen optical interference compounds, counter-screen for MITF inhibitor project, biochemical, triplicate. shares compounds with MITF inh. LysRS AlphaScreen counterscreen, signal interference. inhibition, % at 2.6 µM. hit rate 7.6% among 4,700;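 active = inhibition above a cutoff derived from the DMSO control wells, cut at about 30% in these data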
Large screens that a line does not name were inactive (follow-up assays come after a bar, where shown); ! = a repeat was not active.

COc1ccc(-c2n[nH]c(=S)n2Cc2ccco2)cc1OC	none
Cc1ccc(NC(=O)CN(c2ccc(Br)c(C)c2)S(C)(=O)=O)cc1	none
CCC(C)Nc1ncnc2c1cnn2-c1ccc(C)cc1 (stereo not given)	none
O=C1CN(C(=O)COC(=O)c2ccc([N+](=O)[O-])o2)c2ccccc2N1	none
O=C1O[C@H](C(O)CO)C(O)=C1O (stereo not given in full)	MITF inh 76.3! | MITF confirm 46.9 | AlphaScreen DR inactive | AlphaScreen intf2 inactive
Cc1c(NC(=S)NC(=O)/C=C/c2ccco2)cccc1C(=O)O	MITF inh 67.3 | MITF confirm 60.3 | AlphaScreen DR inactive | AlphaScreen intf2 inactive
CCCCSc1nnc(-c2ccc3[nH]c(C)c(C)c3c2)n1-c1ccccc1	none
CCCCCc1nc(NC(=O)COc2ccc(Cl)cc2Cl)c(C#N)c(-c2ccccc2)c1CCCC	none
COc1ccc(CN2CCC(C(=O)NCc3ccc(C)cc3)CC2)cc1	MITF inh 77 | MITF confirm inactive | AlphaScreen intf2 inactive
CCCCOc1ccc(C(=O)Nc2nc(-c3ccc(OC)c(C)c3)cs2)cc1	MITF inh 64.1 | MITF confirm inactive | AlphaScreen intf2 inactive
Cc1cc(C(=O)CCl)c(C)n1Cc1cccs1	none
N#Cc1ccc2c(c1)N(Cc1ccccc1F)C(=O)C1CCCN21 (stereo not given)	none
CN=c1scc(C)n1/N=C/C1CCCCC1	MITF inh 97 | MITF confirm inactive | AlphaScreen intf2 inactive
CCOc1ccc(NC(=O)COC(=O)c2cc(=O)c3ccccc3o2)cc1	none
CC1Oc2ccccc2N(Cc2ccc3ccccc3n2)C1=O (stereo not given)	none
COc1ccc(-c2nnc(/C=C/c3cccs3)o2)cc1	TEAD-YAP inh 72
Cc1cncc2c(S(=O)(=O)N3CCCN(C(=O)CN)C[C@@H]3C)cccc12	none
CCC(=O)N/N=C(\C)CC(=O)Nc1ccc2c(c1)OCCO2	none
O=C(O)c1cc(N=Cc2nc(-c3ccc(Cl)cc3)oc2O)ccc1O	none
N#Cc1ccsc1NC(=O)CNCC1CCCO1 (stereo not given)	MITF inh 60 | MITF confirm inactive | AlphaScreen intf2 inactive
CC(=O)C1=NN(c2ccccc2)C(c2ccccc2OCc2ccc(Cl)cc2)N1c1ccc(Cl)cc1 (stereo not given)	none
c1cn2cc(Cc3nnc4n3CCC4)nc2s1	MITF inh 80 | MITF confirm inactive | AlphaScreen intf2 inactive
CNC(=O)Nc1ccc2nc(-c3ccco3)c(-c3ccco3)nc2c1	MITF inh 110 | MITF confirm 110 | AlphaScreen DR inactive | AlphaScreen intf2 inactive
Oc1ccc(CCNc2cc(-c3cccs3)ncn2)cc1	MITF inh 59.0 | MITF confirm 44.2 | AlphaScreen DR inactive | AlphaScreen intf2 inactive
CCc1ccc(-c2cc(C(=O)Nc3ccc(C(=O)OC)cc3)c3ccccc3n2)cc1	none
N#Cc1ccc(C(=O)NC2CCCC2)c(F)c1	none
COc1ccc2c(c1)N(C(N)=S)C(C)(C)C=C2C	MITF inh 90 | MITF confirm 73 | AlphaScreen intf2 57
CCOC(=O)COc1c(Cl)cc(C=C2C(=O)N(C)C(=S)N(C)C2=O)cc1OCC	none
O=C(Nc1ccc2[nH]ncc2c1)[C@H]1C[C@H](O)CN1C(=O)c1ccc(F)cc1	none
O=C(c1ccncc1)N1CCN(Cc2cccc(Br)c2)CC1	MITF inh 65 | MITF confirm inactive | AlphaScreen intf2 inactive
CCN1CCN(CCCOc2ccc([N+](=O)[O-])cc2)CC1	MITF inh 66 | MITF confirm inactive | AlphaScreen intf2 inactive
CC(C)(C)c1ccccc1NC(=O)NCc1ccc(C#N)cc1	none
COc1cc(Nc2nc(Nc3ccccc3)nc3c2ncn3-c2ccsc2)cc(OC)c1OC	none
COC(=O)c1c(N)sc(C(=O)Nc2ccccc2OC)c1C	none
CCOC(=O)C1CCN(C(=O)C2CCN(Cc3ccc(OCC)cc3)CC2)CC1	MITF inh 53 | MITF confirm inactive | AlphaScreen intf2 inactive
CCN(CC)CCN1CC(c2ccccc2)CC1=O (stereo not given)	MITF inh 58.1 | MITF confirm inactive | AlphaScreen intf2 inactive
Cc1ccc(-c2noc(C3CCCN(S(=O)(=O)c4ccc(C(C)(C)C)cc4)C3)n2)o1 (stereo not given)	MITF inh 77 | MITF confirm inactive | AlphaScreen intf2 inactive
O=C(CNC1CCCCC1)Nc1ccccc1N1CCCCC1	MITF inh 53.6 | MITF confirm inactive | AlphaScreen intf2 inactive
Cc1ccc(CCC(=O)Nc2ccc(-c3cn4c5c(nnc4n3)CCCC5)cc2)o1	MITF inh 56 | MITF confirm 66 | AlphaScreen DR inactive | AlphaScreen intf2 inactive
Fc1ccccc1CN1CCN(Cc2ccc3ccccc3c2)CC1	MITF inh 75 | MITF confirm inactive | AlphaScreen intf2 inactive
COc1cc2nc(C)[nH]c2cc1OC	none
Cc1ccc(OCCCCN2CCCC2)c([N+](=O)[O-])c1	MITF inh 83 | MITF confirm inactive | AlphaScreen intf2 inactive
Cc1cccc(CN2CCN(C(=O)c3ccc(F)cc3)CC2)c1	MITF inh 68 | MITF confirm inactive | AlphaScreen intf2 inactive
Nc1ncc(Br)cc1S(=O)(=O)NC1CCCCC1	none
COc1ccc2c(c1)CC(C(=O)Nc1nc3ccc(-c4cn[nH]c4)cc3s1)CO2 (stereo not given)	none
CC(Sc1nnc(-c2ccccc2)n1-c1ccc(F)cc1F)C(=O)NC(N)=O (stereo not given)	none
CCOC(=O)CC(=O)CSc1nc2c(sc(=S)n2-c2ccc(Cl)c(C)c2)c(=O)n1-c1ccc(OCC)cc1	none
Cc1cc(C)cc(N=C2NC(=O)/C(=C/c3ccc(OCc4ccc(Br)cc4)c(Br)c3)S2)c1	none
CS(=O)(=O)c1ccc2nc(NC(=O)/C=C/c3cccc([N+](=O)[O-])c3)sc2c1	MITF inh 79.8 | MITF confirm inactive | AlphaScreen intf2 inactive
